# ATXN viability – cell viability loss in ATXN counter-screen | S2 cells (HEK-293 line with an ATXN2-luciferase reporter) viability, CellTiter-Fluor protease fluorescence, 24 h | 400,000 compounds, 0.49% hits | AID 651635 | Potency, µM (highest dose often 56.7 µM), most hits filed as cytotoxic; further: potency means the concentration at half of the fitted maximal effect; nearly all actives have a fitted effect of over 40% in size
# ATXN2 expr inh – inhibitors of ATXN2 expression; 360,000 compounds, 0.72% hits; Potency, µM (titrated, usually from 57 µM), without a hit: at the highest dose activity change, negative = inhibition, most hits filed as inhibitors; HEK-293 ATXN2-luciferase reporter, luminescence, 24 h; further: potency means the concentration at half of the fitted maximal effect; on the % scale 0 is the no-effect control and ±100 the full control effect; nearly all actives have a fitted effect of over 55% in size
#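 qHTS (up to 57 uM final) was run with 24 h compound exposure of reporter cells at 37 °C. Each well was multiplexed: SteadyGlo luminescence measured ATXN2-luciferase expression after a fluorogenic Gly-Phe-AFC viability readout (25 uM final).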
# DRD3 agonist – agonists of human D3 dopamine receptor; D3R DiscoveRx beta-arrestin cells, luminescence, 90 min; AID 652048; max activation, %; 410,000 compounds, 0.58% hits; P35462; in the data active means max activation above about 30%; further: 0% is about no effect
# Target sequence (P35462 whole entry, looked up): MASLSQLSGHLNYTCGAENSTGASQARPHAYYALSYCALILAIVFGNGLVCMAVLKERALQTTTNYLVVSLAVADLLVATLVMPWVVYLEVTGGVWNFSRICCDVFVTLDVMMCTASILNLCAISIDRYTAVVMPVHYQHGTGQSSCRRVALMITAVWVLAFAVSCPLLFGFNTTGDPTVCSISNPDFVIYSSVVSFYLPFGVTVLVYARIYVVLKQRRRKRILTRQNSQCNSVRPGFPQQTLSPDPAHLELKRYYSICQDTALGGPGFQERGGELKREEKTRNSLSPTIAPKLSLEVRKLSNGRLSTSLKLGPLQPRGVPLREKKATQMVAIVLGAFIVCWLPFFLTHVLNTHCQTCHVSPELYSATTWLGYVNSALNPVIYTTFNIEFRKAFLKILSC
#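 Agonist-mode cell screen: cells plated at 1500/well and incubated overnight at 37 °C, then exposed to library compounds for 90 min at 37 °C. Detection reagent was added for 30–60 min at room temperature, and luminescence was read.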
# D3 antag – D3 dopamine receptor (human) antagonism; P35462; D3R cells, DiscoveRx beta-arrestin luminescence, antagonist mode; hits give low values; max response, negative = inhibition, %; 360,000 compounds, 2.5% hits; in the data active means max response below about -50%; inconclusive means no clear call, values can overlap the other calls; further: on the % scale 0 is the no-effect control and ±100 the full control effect
#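 Cells plated overnight at 1500 cells/well, then exposed to library compounds with dopamine controls for 90 minutes at 37 degrees C. DiscoveRx reagent added for 30–60 minutes at room temperature; luminescence read, quantitative HTS format.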
# Integrin act MD – integrin-mediated muscular dystrophy alleviation activation; alpha7betagal myoblasts, beta-gal FDG fluorescence, 48 h; Potency, µM (top dose mostly 38.3 µM), for the others: at the top dose activation, usual class: activators; 350,000 compounds, 0.064% hits; AID 624291;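 further: potency means the concentration at half of the fitted maximal effect; 100% = response of the positive control SU9516; nearly all actives have a fitted effect of over 60% in size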
#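 Alpha7betagal+/- myoblasts (passage 13) were plated 16-24 hr, then exposed to compounds (1:260 dilution of DMSO stock) for 48 hours at 37C. After MPER lysis, β-galactosidase reporter activity was read as FDG fluorescence (ex 480/em 540) after 30 minutes.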
# IL1B secr inh – inhibitors of inflammasome signaling (IL-1 beta secretion); activity change, % at 57.5 µM; THP-1 LPS/ATP IL-1B secretion, AlphaLISA, 16 h; hits give low values; 360,000 compounds, 4.7% hits; in the data active means activity change below about -50%; inconclusive means mostly about -30% to -49%; further: on the % scale 0 is the no-effect control and ±100 the full control effect
#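 THP-1 cells pretreated 1 hr with compounds (up to 57.5 uM final), then stimulated with LPS (250 ng/mL final) plus ATP (1.25 mM final); secreted IL-1B measured by AlphaLISA after 16 hr, decreased signal indicating inhibition.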
# * hit, by the source's call; i = inactive; ? = inconclusive; · = no result given; ! = not confirmed by another sample; [ ] = another dose, or the depositor's remark. Rows were chosen to be rich in hits. Some 7% of all compounds tested hit in one or more screens of this group. Unless noted, the call rests on the fitted dose curve; in most records, active means well fitted curve in the direction sought with a large enough effect; inconclusive means small, poorly fitted or top-dose-only effect, or another doubt; inactive means no such curve, though single readings can be large; an effect the other way counts as inactive or inconclusive.
SMILES,ATXN viability,ATXN2 expr inh,DRD3 agonist,D3 antag,Integrin act MD,IL1B secr inh
COc1cc(/C=N/NC(=O)c2cc(-c3cccs3)nc3ccccc23)ccc1O,i,·,9,53,30%,38
O=C(c1cccc([N+](=O)[O-])c1)N1CCN(c2ccc(N3CCOCC3)nn2)CC1,i,-11%,-6,13,8%,14
O=c1/c(=C\c2cccc(O)c2)sc2nc(-c3ccccc3)c(-c3ccccc3)n12,?,·,-14,2,-8%,-75*
CCN1CCN(S(=O)(=O)c2ccc(Cl)c(C(=O)N(C)Cc3cccc(OC)c3)c2)CC1,i,-3%,-7,17,24%,?
CN1c2ccccc2C(C)(C)C12CCCC(=O)N2 (centres undefined),i,3%,-2,4,-28%,18
COc1ccc(C(=O)N2CCCC(c3ccccc3)=N2)cc1,?,1%,-6,4,?,-5
O=C(Cn1c(-c2cccs2)cc2cc(F)ccc21)NCCCN1CCN(c2ccc(F)cc2)CC1,?,2%,1,·,·,·
Clc1cccc(CN2CCC(Cc3ccccc3)CC2)c1,?,-36%,-62,-78*,-3%,4
CN1CCN(NC(=O)c2ccccc2F)CC1,i,10%,4,50,17%,5
COc1ccc(NC(=O)Nc2nnc(C(C)C)s2)cc1,i,68%,-13,18,-6%[7.66 µM],-20
CC(=O)N1CCN(CC(C)(C)NS(=O)(=O)c2ccccc2)CC1,i,4%,5,0,5%,-10
NC(=O)NNc1ncc(C(F)(F)F)cc1Cl,i,·,2,5,-14%,-8
NNC(=O)CN1C(CN2CCOCC2)=Nc2ccc(Br)cc2C1c1ccccc1 (centres undefined),i,0%,-9,3,1%,15
C[C@H]1C[C@H]2[C@@H]3CCC4=CC(=O)C=C[C@]4(C)[C@@]3(Cl)[C@@H](O)C[C@]2(C)[C@@]1(O)C(=O)CO,i,?,6,7,·,-59*
O=C(Nc1nnc(-c2ccc(Cl)cc2)o1)c1ccc(N2C(=O)CCC2=O)cc1,i,4%,1,-4,-5%,8
COc1ccc(C(C(=O)NC(C)(C)C)N(C(=O)CCC(=O)Nc2cc(C)on2)c2cccc(F)c2)cc1 (centres undefined),i,-3%,0,1,-13%,-9
Cc1cc(C)n(-c2nc3ccccc3nc2Nc2ccc(Cl)c(Cl)c2)n1,i,2%,-8,·,·,·
Cn1c(=O)[nH]c(=O)c2c1nc([N+](=O)[O-])n2Cc1ccccc1,6µM*,?,-27,-82*,-68%,·
COc1cccc(/C=N/NC(=O)Cn2nc(C)c([N+](=O)[O-])c2C)c1O,?,16µM*,-2,-13,-11%,53
S=c1[nH]nc(-c2ccccn2)n1/N=C/c1ccccc1,i,1%,-3,-52*,-24%,18
S=C(Nc1ccccc1Cl)NC1CCN(Cc2ccccc2)CC1,i,-13%,-7,-84*,-32%,-7
O=C1N=C(N2CCCCC2)S/C1=C\c1ccccc1F,i,46%,-19,-9,-20%,-64*
CN(CC1CCCN(CCc2cccc(C(F)(F)F)c2)C1)C(=O)c1cc2ccccc2o1 (centres undefined),?,·,-21,-74*,-85%,-60*
S=C(NCc1ccncc1)Nc1cc(Cl)cc(Cl)c1,i,0%,-10,11,-15%,-54*
COc1cccc(N(C(=O)c2snc(C(N)=O)c2N)C(C(=O)NCc2ccccc2)c2ccc(O)cc2)c1 (centres undefined),?,-8%,3,26,?,-53*
SMILES,ATXN viability,ATXN2 expr inh,DRD3 agonist,D3 antag,Integrin act MD,IL1B secr inh
COc1ccc(CCc2ccc3cc(OC)ccc3n2)cc1,i,2%,-6,1,2%,-55*
COc1ccc(CN2CCCC(CO)(Cc3ccc(F)cc3F)C2)cc1 (centres undefined),i,-6%,-18,-14,-34%,-84*
O=C(COc1ccccc1[N+](=O)[O-])Nc1cccc(-c2nc3ccccc3s2)c1,?,2%,19,·,·,·
CCCC(=O)N(C1CC(C)C(C#N)(C#N)C1(C#N)C#N)N(C)C (centres undefined),?,?,-8,-62*,-81%,-101*
O=C1CSC(=Nc2ccc(Cl)cc2)N1Cc1cccnc1,i,-14%,15,10,1%,·
Cc1[nH]c2ccccc2c1C1=CC(=O)C=CC1=O,·,?,-13,?,-46%,-101*
O=C(COC(=O)CC(c1ccccc1)c1ccccc1)NCc1ccc(Cl)cc1,i,-19%,6,17,-6%,-71*
CN(C)/C=N/C(=S)Nc1ccc(Cl)cc1Cl,i,30%,-1,-8,-14%,-77*
O=c1c2ccccc2c(-c2ccc(O)cc2)nn1-c1cccc(C(F)(F)F)c1,i,?,-7,-10,-45%,-98*
COc1cc(C(=O)Nc2ccc(O)cc2C(=O)O)ccc1OC(C)=O,i,-9%,1,12,-10%,-14
CCNC(=O)C1(C)CCN(Cc2csc(-c3ccccc3)n2)C1 (centres undefined),i,1%,-27,-113*,·,-17
Cc1nc(N)sc1-c1csc(Nc2ncccn2)n1,?,15%,3,7,-50%,-81*
O=C(OCc1cc(=O)n2nc(-c3cccs3)sc2n1)c1ccccc1Br,i,4%,-2,·,·,·
Cc1nc(NC(=O)CSc2cc(C)c3ccccc3n2)c(Cl)cc1Cl,i,20%,3,2,20%,11
Cc1cccc(C)c1N1CCN(CCn2c(=S)[nH]c3ccccc3c2=O)CC1,?,-46%,-2,-69*,-23%,18
Cc1c(C(=O)N2CCC(n3nccc3NC(=O)C3CC3)CC2)[nH]c2ccc(Cl)cc12,i,-9%,-3,0,-24%,-13
C[C@]12CCC(=O)C=C1CC[C@@H]1[C@@H]2[C@@H](O)C[C@@]2(C)[C@H]1CC[C@]2(O)C(=O)COC(=O)CCC(=O)O,i,0%,-92,-61*!,·,?
COC(=O)c1ccc(NC(=O)c2nn(C)c3c2COc2ccccc2-3)cc1,·,·,3,·,·,·
CC1CCN(CC(=O)Nc2ccc3c(c2)OCO3)CC1,i,15%,-15,-18,-2%,-20
O=C(NCc1ccc2c(c1)OCO2)c1ccccc1Cl,i,13%,19,-6,-21%,-68*
O=C(COc1ccc(Br)cc1CO)Nc1ccc(F)cc1,i,2%,-5,13,23%,-12
NS(=O)(=O)c1ccc(N/N=C/c2cn(-c3ccccc3)nc2-c2ccccc2)c([N+](=O)[O-])c1,11µM*,·,-12,-13,-60%,-78*

# Screening results (PubChem BioAssay)
